The values below come from PubChem BioAssay AID588649 (The Scripps Research Institute Molecular Screening Center, 2011).

The list shows a part of the results. Values without a mark were called inactive. Calls of active or inactive are those of the source. Rule as the data show it: active = inhibition above about 40%; inactive = the rest.

For the assay, the system named is Fam108b (ABHD17B) [Mus musculus]. As to the kind of experiment: mouse ABHD17B hydrolase inhibitors – biochemical, gel-based ABPP, soluble recombinant form, HTS hits, late-stage follow-up (AID 588649). The note with it: fluorophosphonate probe, at 20 µM, stronger effect = higher value.
Consider `Nc1ccc2nc3c(=O)[nH]c(=S)[nH]c3nc2c1`, for which the inhibition is 0%.

For `Oc1c(Cl)cc(Cl)c(Cl)c1Cc1c(O)c(Cl)cc(Cl)c1Cl`, the inhibition was 65% (active).

On to `O=C(NNc1c2ccccc2nc2ccccc12)c1cc2ccccc2cc1O`, for which the inhibition is 10%.

Regarding `COc1ccc(/C=C/C(=O)OCC(=O)Nc2cccc(Oc3ccccc3)c2)c(OC)c1`, the inhibition is 90% (active).

For the molecule `CC[N+](C)(CC)CCC[n+]1c(-c2ccccc2)c2cc(N)ccc2c2ccc(N)cc21`, the inhibition was 25%.

Regarding `COc1ccc(NS(=O)(=O)c2cc(NC(=O)CC(=O)c3ccc([N+](=O)[O-])cc3)ccc2C)cc1`, the inhibition was 25%.

With `O=C(Nc1ccc(-c2csc(Nc3cccc(C(F)(F)F)c3)n2)cc1)c1cccc(C(F)(F)F)c1`, the inhibition was 85% (active).

Regarding `Cc1ccc(S(=O)(=O)N=C2C=C(Sc3ncn[nH]3)C(=O)c3ccccc32)cc1`, the inhibition was 90% (active).
